PubChem BioAssay AID1159580 (chemical genetic matrix, 2015)
The whole screen tested about 5,500 compounds, of which about 2,000 (36%) were called active. Inconclusive results (about 18%) are left out. No stated cut-off is given here; in the data, active means normalized growth mostly below about 0.91 (no sharp cut-off); inconclusive means no clear call, values can overlap the other calls; inactive means mostly above about 0.92. The list shows a part of the results.

Test: chemical genetic growth profiling, strain panel (AID 1159580);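 further: tested at 20 µM; growth read once vehicle control cultures reached saturation at 30 °C; 1 = growth at the plate median or of vehicle wells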
Conditions: S. cerevisiae deletion strains, growth OD

Measured: normalized growth

CN1CCc2cc3c(cc2[C@H]1C1OC(=O)c2c1ccc1c2OCO1)OCO3 (stereo partly specified)
inactive: locus YAL021C, strain ccr4, stronger effect = lower value 1.01 | locus YAL026C, strain drs2, stronger effect = lower value 0.989 | locus YAL030W, strain snc1, stronger effect = lower value 0.982 | locus YBL061C, strain skt5, stronger effect = lower value 0.982 | locus YBR009C, strain hhf1, stronger effect = lower value 0.989 | locus YBR023C, strain chs3, stronger effect = lower value 0.972 | locus YBR171W, strain sec66, stronger effect = lower value 0.997 | locus YBR231C, strain swc5, stronger effect = lower value 0.993 | locus YBR279W, strain paf1, stronger effect = lower value 0.993 | locus YCL011C, strain gbp2, stronger effect = lower value 0.985 | locus YCL016C, strain dcc1, stronger effect = lower value 0.981 | locus YCL061C, strain MRC1, stronger effect = lower value 0.993 | locus YCL069W, strain vba3, stronger effect = lower value 0.986 | locus YCR088W, strain abp1, stronger effect = lower value 0.98 | locus YDL005C, strain med2, stronger effect = lower value 0.988 | locus YDL040C, strain nat1, stronger effect = lower value 0.99 | locus YDR001C, strain nth1, stronger effect = lower value 0.986 | locus YDR069C, strain doa4, stronger effect = lower value 0.974 | locus YDR137W, strain rgp1, stronger effect = lower value 0.971 | locus YDR159W, strain sac3, stronger effect = lower value 0.976 | locus YDR195W, strain ref2 0.957 | locus YDR297W, strain sur2, stronger effect = lower value 0.987 | locus YDR334W, strain swr1, stronger effect = lower value 0.981 | locus YDR335W, strain msn5, stronger effect = lower value 0.996 | locus YDR392W, strain spt3, stronger effect = lower value 0.905 | locus YEL003W, strain gim4, stronger effect = lower value 0.991 | locus YEL037C, strain rad23, stronger effect = lower value 0.971 | locus YEL061C, strain CIN8 (second series), stronger effect = lower value 0.973 | locus YER015W, strain faa2, stronger effect = lower value 0.982 | locus YER016W, strain bim1, stronger effect = lower value 0.989 | locus YER111C, strain swi4, stronger effect = lower value 0.991 | locus YER155C, strain BEM2 (second series), stronger effect = lower value 0.968 | locus YFR010W, strain ubp6, stronger effect = lower value 0.977 | locus YGL167C, strain pmr1, stronger effect = lower value 0.98 | locus YGL173C, strain kem1, stronger effect = lower value 0.988 | locus YGL227W, strain vid30, stronger effect = lower value 0.976 | locus YGL240W, strain doc1, stronger effect = lower value 0.983 | locus YGL253W, strain hxk2, stronger effect = lower value 0.987 | locus YHR013C, strain ard1, stronger effect = lower value 0.959 | locus YHR027C, strain rpn1, stronger effect = lower value 0.993 | locus YHR030C, strain SLT2, stronger effect = lower value 0.985 | locus YHR079C, strain IRE1, stronger effect = lower value 0.989 | locus YHR142W, strain chs7, stronger effect = lower value 1.01 | locus YJL092W, strain hpr5, stronger effect = lower value 0.991 | locus YJL095W, strain BCK1 (second series), stronger effect = lower value 0.988 | locus YJL095W, strain BCK1, stronger effect = lower value 0.987 | locus YJL115W, strain asf1, stronger effect = lower value 0.983 | locus YJL129C, strain trk1, stronger effect = lower value 0.975 | locus YJL154C, strain vps35, stronger effect = lower value 0.985 | locus YJL164C, strain tpk1, stronger effect = lower value 1.01 | locus YJL166W, strain qcr8, stronger effect = lower value 0.999 | locus YJL187C, strain SWE1, stronger effect = lower value 0.986 | locus YJR066W, strain TOR1, stronger effect = lower value 0.93 | locus YKL160W, strain elf1, stronger effect = lower value 1.01 | locus YKR026C, strain gcn3, stronger effect = lower value 0.979 | locus YKR091W, strain srl3, stronger effect = lower value 0.99 | locus YLL001W, strain dnm1, stronger effect = lower value 0.987 | locus YLL026W, stronger effect = lower value 0.983 | locus YLL041C, strain sdh2, stronger effect = lower value 0.994 | locus YLR027C, strain aat2, stronger effect = lower value 0.976 | locus YLR113W, strain HOG1, stronger effect = lower value 0.987 | locus YLR221C, strain rsa3, stronger effect = lower value 0.989 | locus YLR258W, strain gsy2, stronger effect = lower value 0.988 | locus YLR262C, strain YPT6 (second series), stronger effect = lower value 0.97 | locus YLR320W, strain mms22, stronger effect = lower value 0.993 | locus YLR342W, strain FKS1, stronger effect = lower value 0.983 | locus YLR357W, strain rsc2, stronger effect = lower value 0.997 | locus YLR370C, strain arc18, stronger effect = lower value 0.983 | locus YLR384C, strain iki3, stronger effect = lower value 0.976 | locus YML120C, strain ndi1, stronger effect = lower value 0.981 | locus YMR058W, strain fet3, stronger effect = lower value 0.969 | locus YMR125W, strain sto1, stronger effect = lower value 0.973 | locus YMR129W, stronger effect = lower value 0.995 | locus YMR205C, strain PFK2, stronger effect = lower value 0.98 | locus YMR231W, strain pep5, stronger effect = lower value 0.987 | locus YNL071W, strain lat1, stronger effect = lower value 0.989 | locus YNL183C, strain NPR1, stronger effect = lower value 0.94 | locus YNL209W, strain ssb2, stronger effect = lower value 0.985 | locus YNL248C, strain rpa49, stronger effect = lower value 0.993 | locus YNL322C, strain KRE1 (second series), stronger effect = lower value 0.987 | locus YNR049C, strain mso1, stronger effect = lower value 0.99 | locus YOR001W, strain rrp6, stronger effect = lower value 1.01 | locus YOR070C, strain gyp1, stronger effect = lower value 0.973 | locus YOR080W, strain dia2, stronger effect = lower value 0.994 | locus YOR083W, strain WHI5, stronger effect = lower value 1.01 | locus YOR106W, strain vam3, stronger effect = lower value 0.99 | locus YOR231W, strain MKK1, stronger effect = lower value 0.977 | locus YOR265W, strain rbl2, stronger effect = lower value 0.99 | locus YOR270C, strain vph1, stronger effect = lower value 0.947 | locus YOR290C, strain snf2, stronger effect = lower value 0.974 | locus YPL051W, strain arl3, stronger effect = lower value 1 | locus YPL078C, strain atp4, stronger effect = lower value 1.01 | locus YPL106C, strain sse1, stronger effect = lower value 0.967 | locus YPL240C, strain hsp82, stronger effect = lower value 0.996 | locus YPL256C, strain CLN2, stronger effect = lower value 0.968

Cc1c(C(=O)c2cccc3ccccc23)c2cccc3c2n1[C@H](CN1CCOCC1)CO3
inactive: locus YAL013W, strain DEP1, stronger effect = lower value 0.978 | locus YAL040C, strain CLN3, stronger effect = lower value 1.01 | locus YCL061C, strain MRC1 (second series), stronger effect = lower value 0.986 | locus YDR363W, strain ESC2, stronger effect = lower value 0.973 | locus YER002W, strain NOP16, stronger effect = lower value 0.998 | locus YMR307W, strain GAS1, stronger effect = lower value 1.01 | locus YNL153C, strain GIM3, stronger effect = lower value 0.983 | locus YNL175C, strain NOP13, stronger effect = lower value 0.992 | locus YNL197C, strain WHI3, stronger effect = lower value 0.988 | locus YNL224C, strain SQS1, stronger effect = lower value 1.02 | locus YOR083W, strain WHI5 (second series), stronger effect = lower value 1.02
